This is an account of results in PubChem BioAssay.

Records with an inconclusive call do not appear. Active and inactive are the calls of the source.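 Rule for the calls, unless noted: active = viability at or below 30% in both replicate assays; inconclusive = viability at or below 30% in just one of the two assays; inactive = the rest.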

Experiment [1] is described as follows: reducers of endogenous Her2 protein level, primary screen, SKBR3 breast tumor cells, AlphaScreen, ATP viability (AID 461;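 active = Her2 level under about 52% in both replicate screens, with viability over 70% of control, limit read from the data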;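 for Her2 level: lower value means less Her2 protein in the cells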;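 for viability: percent of carrier control wells set as 100% viability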). Particulars: 18-24 h, measured here: SKBR3 viability, ATP luminescence, at 10 µM. In general terms: In Alpha technology, singlet oxygen from a donor bead excites a nearby acceptor bead.
Experiment [2] has as its target Receptor tyrosine-protein kinase erbB-2 (Homo sapiens) (UniProt P04626). The experiment is described as above. The note with it: 18-24 h, at 10 µM, stronger effect = lower value.
A short description of experiment [3]: SK-BR-3 cell growth inhibitors, pilot screen, 24 h, human (AID 572;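 active = viability at or below 10% of carrier control in both of two separate runs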;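 note: compound exposure lasted between 18 and 24 h rather than exactly 24 h; 100% = carrier-treated control wells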). Particulars: SK-BR-3 viability, CellTiter-Glo luminescence, at 10 µM, stronger effect = lower value. (ATP-based viability assays read luminescence as a measure of living cells.)
Experiment [4] is described as follows: HUVEC growth inhibition – cell-based, human, primary screen (AID 575).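 Note: 100% = median of untreated cell wells with 0.1% DMSO on each plate.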 The note with it: HUVEC proliferation, CellTiter-Glo luminescence, 72 h; at 10 µM; stronger effect = lower value.
A short description of experiment [5]: growth inhibitors of H69AR lung tumor, primary screen, human, duplicate replicates (AID 580;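 active = viability at or under a set limit in both replicates, limit being median viability minus 3 SD, cut at about 48% in these data, passing the limit was not always enough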;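 note: 100% = mean luminescence of untreated wells and 0% = no signal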). The note with it: H69AR lung tumor cells viability, ATP luminescence, 72 h; at 10 µM; stronger effect = lower value.
Experiment [6] in a line: reversal of MRP1-mediated doxorubicin resistance, pilot screen, H69AR cells, doxorubicin co-treatment (AID 601;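 active = viability loss from added drug above about 55%, and viability with drug at most 40%, in both replicates, limit read from the data, passing the limit was not always enough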). Particulars: CellTiter-Glo, 72 h, at 10 µM; for differential viability (reversal): stronger effect = higher value.
The nature of experiment [7]: 384-well plate pilot, post-Golgi transport modulator project, inhibition of yeast transport mutant growth (AID 636; in the data active = inhibition above about 31%). The note with it: absorbance 615 nm, about 18 h, stronger effect = higher value.
Experiment [8] in a line: growth suppression of yeast trafficking mutant, preliminary HTS, modulators of trafficking downstream of Golgi apparatus project, 1536-format plate, OD 615 nm (AID 637; in the data active = inhibition above about 30%). The note with it: yeast transport mutant growth, absorbance 615 nm, 18 h; stronger effect = higher value.
Experiment [9] in a line: OD615 S. cerevisiae growth inhibition, permissive medium, pilot counter-assay, permissive growth control for S. cerevisiae lifespan shortening project (AID 705;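 active = growth inhibition above 25% in both replicates, a cutoff set 3 SD above the mean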). Particulars: OD615, 24 h, at 10 µM, stronger effect = higher value.
Experiment [10] in a line: Restrictive medium S. cerevisiae growth inhibition, OD615, pilot screen of yeast lifespan reduction project, restrictive growth control (AID 706;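 active = growth inhibition above a set limit, 3 SD over mean compound inhibition, in both replicates, cut at about 43% in these data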;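 note: modified DeaD lifespan yeast strain shifted to restrictive glucose medium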). Particulars: OD615, 48 h, at 10 µM, stronger effect = higher value.
Experiment [11] is described as follows: viability gain of MRP-1-high H69AR cells under doxorubicin, pilot screen, MRP-1 activator project, CellTiter-Glo, duplicate (AID 807;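 active = viability increase at or above a cutoff of the median across tested compounds plus 3 SD, cut at about 8.5% in these data, passing the limit was not always enough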;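 note: compound pretreatment 18-22 h then 72 h combined with doxorubicin; 0% = doxorubicin alone and 100% = vehicle without doxorubicin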). Particulars: H69AR viability with doxorubicin, CellTiter-Glo luminescence; at 10 µM; stronger effect = higher value.
Experiment [12] can be described thus: growth suppression of beta-catenin knockout HCT116, pilot screen, human colon tumor cells (AID 823;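 active = cell viability at or below a set limit in both duplicate runs, the limit being the all-compound median minus 4 SD, cut at about 23% in these data, passing the limit was not always enough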;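 note: 0% = wells killed by 20 µM Hyamine and 100% = untreated DMSO cell wells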). Particulars: CellTiter-Glo, 60 h, at 10 µM, stronger effect = lower value.
A short description of experiment [13]: growth suppression of PTEN-deleted HCT116, pilot screen, cell-based, HCT116 clonal line, CellTiter-Glo (AID 824;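 active = viability at or below 27.92% in each of two runs, the all-compound median minus 4 SD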;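 note: 0% = 20 µM Hyamine control and 100% = vehicle cell control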). Particulars: 60 h, at 10 µM, stronger effect = lower value.
A short description of experiment [14]: inhibitors of the yeast RAM network, pilot screen, dse1pr::URA3 reporter, 5-FOA selection (AID 869;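 active = inhibition over a set limit, the all-compound mean plus 3 SD, in both replicate runs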;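 note: 0% = DMSO wells with no growth and 100% = 10 µM 1-NA-PP1 with full growth; RAM network block rescues cells from 5-FOA so hits raise OD615 growth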). The note with it: S. cerevisiae dse1pr::URA3 5-FOA growth, OD615, 2 d; at 10 µM; stronger effect = higher value; strain carries analog-sensitive mutant Cbk1 kinase.
The nature of experiment [15]: RAM signaling pathway blockade in yeast – S. cerevisiae, Pdr1DBD-CYC8 efflux-inhibited sensitized strain, primary screen (AID 1298;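 active = RAM network inhibition above 8.4% in each of two replicates, 3 SD over the compound average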;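 note: 0% = DMSO untreated cells without growth and 100% = 10 µM 1-NA-PP1 full growth; higher means more yeast growth rescued from 5-FOA killing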). The note with it: S. cerevisiae cbk1-as DSE1-URA3 strain, 5-FOA growth OD615, 2 d; at 50 µM; stronger effect = higher value.
[16] abbreviates: H69AR cells + 2 uM doxorubicin, measured here: viability with 2 uM doxorubicin, stronger effect = lower value.
The mark [17] stands for this setting: H69AR cells, compound alone cytotoxicity.

Sequence of Receptor tyrosine-protein kinase erbB-2 (Homo sapiens) (P04626 whole entry, looked up): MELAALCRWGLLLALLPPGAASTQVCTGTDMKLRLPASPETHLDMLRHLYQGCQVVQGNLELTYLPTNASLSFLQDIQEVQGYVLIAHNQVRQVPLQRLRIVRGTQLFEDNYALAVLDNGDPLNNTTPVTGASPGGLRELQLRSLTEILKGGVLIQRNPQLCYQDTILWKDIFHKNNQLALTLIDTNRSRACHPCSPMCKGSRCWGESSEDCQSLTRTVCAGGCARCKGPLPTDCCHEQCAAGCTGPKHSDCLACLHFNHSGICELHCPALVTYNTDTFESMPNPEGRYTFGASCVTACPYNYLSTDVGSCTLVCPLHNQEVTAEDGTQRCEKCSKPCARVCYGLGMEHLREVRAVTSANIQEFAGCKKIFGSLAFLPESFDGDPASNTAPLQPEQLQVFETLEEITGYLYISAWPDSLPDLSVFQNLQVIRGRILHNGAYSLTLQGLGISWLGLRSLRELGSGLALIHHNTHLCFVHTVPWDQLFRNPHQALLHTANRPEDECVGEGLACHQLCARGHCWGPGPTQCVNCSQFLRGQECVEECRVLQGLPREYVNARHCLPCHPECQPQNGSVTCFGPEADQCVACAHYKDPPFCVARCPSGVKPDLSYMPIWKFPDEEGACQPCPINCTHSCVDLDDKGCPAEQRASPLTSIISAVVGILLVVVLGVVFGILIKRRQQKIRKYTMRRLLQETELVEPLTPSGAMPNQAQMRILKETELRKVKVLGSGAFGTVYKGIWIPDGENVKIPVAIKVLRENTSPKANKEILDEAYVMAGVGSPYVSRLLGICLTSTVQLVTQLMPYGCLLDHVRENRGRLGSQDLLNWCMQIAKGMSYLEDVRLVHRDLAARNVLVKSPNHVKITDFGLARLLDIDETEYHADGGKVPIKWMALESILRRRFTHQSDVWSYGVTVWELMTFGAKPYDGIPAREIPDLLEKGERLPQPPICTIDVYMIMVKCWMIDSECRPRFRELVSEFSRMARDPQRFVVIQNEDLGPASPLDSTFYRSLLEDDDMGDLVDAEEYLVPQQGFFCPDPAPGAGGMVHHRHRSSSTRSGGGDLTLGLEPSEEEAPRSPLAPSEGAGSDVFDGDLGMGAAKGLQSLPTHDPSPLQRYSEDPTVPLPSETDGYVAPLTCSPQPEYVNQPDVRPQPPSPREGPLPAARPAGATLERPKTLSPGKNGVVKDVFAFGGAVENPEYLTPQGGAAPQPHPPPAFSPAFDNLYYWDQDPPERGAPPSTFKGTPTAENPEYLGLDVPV

`Cc1ccc2[nH]c(=O)c3cc(C(=O)NCCN4CCN(C)CC4)sc3c2c1`: the viability (in general, a read-out of living cells in per cent, often relative to untreated cells) in experiment [1] is 96%; in [3], 96% (inactive); in experiment [4], 97.1% (inactive); in [5], 87.3% (inactive); in experiment [6] (setting [16]) it was 78%; in experiment [6] (setting [17]) it was 87.3%. Moreover, the viability in experiment [12] was 74.5% (inactive); in experiment [13] it was 81.8% (inactive). Also, the Her2 level in experiment [2] is 91.5% (inactive). The differential viability (reversal) in [6] (H69AR cells + 2 uM doxorubicin) is 9.29% (inactive). For the same molecule, the inhibition (as a rule, the drop in the measured response relative to a control, in per cent) in experiment [7] was -1.03% (inactive); in experiment [8] it was 6% (inactive); in experiment [14], 1% (inactive). Also, the growth inhibition in experiment [9] is -9.77% (inactive); in [10], 1.5% (inactive). Besides, the viability increase in [11] was -3.64% (inactive). For the same molecule, the RAM network inhibition in [15] was -1.95% (inactive).

With `CC(C)(C)SCCNC(=O)CN1C(=O)c2ccccc2S1(=O)=O`, the viability in experiment [1] was 97%; in [3], 97% (inactive); in [4] it was 101% (inactive); in experiment [5] it was 106% (inactive); in experiment [6] (setting [16]) it was 97.4%; in experiment [6] (setting [17]), 106%. Moreover, the viability in experiment [12] is 103% (inactive); in experiment [13], 99.8% (inactive). Also, the Her2 level in experiment [2] is 92.5% (inactive). For the same molecule, the differential viability (reversal) in [6] (H69AR cells + 2 uM doxorubicin) is 8.94% (inactive). Besides, the inhibition in experiment [7] is -4.67% (inactive); in [8], 0.82% (inactive); in experiment [14], 1.42% (inactive). Also, the growth inhibition in experiment [9] is -13% (inactive); in experiment [10], -6.21% (inactive). Further, the viability increase in experiment [11] was -0.57% (inactive). The RAM network inhibition in experiment [15] was 4.44% (inactive).

`Cc1nnc(NC(=O)CSc2cn(CCNC(=O)c3ccccc3)c3ccccc23)s1`: the viability in [1] was 83.5%; in [3], 83.5% (inactive); in experiment [4] it was 75.5% (inactive); in experiment [5], 80.4% (inactive); in experiment [6] (setting [16]), 66.8%; in [6] (setting [17]) it was 80.4%. For the same molecule, the viability in [12] was 93.5% (inactive); in [13] it was 88% (inactive). In experiment [2], the Her2 level is 106% (inactive). For the same molecule, the differential viability (reversal) in experiment [6] (H69AR cells + 2 uM doxorubicin) was 13.6% (inactive). Further, the inhibition in experiment [7] was -3.2% (inactive); in [8] it was -4.17% (inactive); in experiment [14], -0.12% (inactive). For the same molecule, the growth inhibition in experiment [9] is 3.24% (inactive); in experiment [10] it was 17% (inactive). For the same molecule, in experiment [11], the viability increase was -0.89% (inactive). The RAM network inhibition in [15] is 1.15% (inactive).

`COc1cc(C2N3CC4(C)CN2CC(C)(C3)C4)ccc1O` (stereo not drawn): the viability was 94% in experiment [1]; 94% (inactive) in [3]; 105% (inactive) in experiment [4]; 104% (inactive) in experiment [5]; 92.3% in [6] (setting [16]); 104% in [6] (setting [17]). Besides, the viability was 104% (inactive) in [12] and 98% (inactive) in experiment [13]. The Her2 level in experiment [2] is 123% (inactive). Moreover, the differential viability (reversal) in experiment [6] (H69AR cells + 2 uM doxorubicin) was 11.5% (inactive). Besides, the inhibition was -0.51% (inactive) in experiment [7], -2% (inactive) in experiment [8] and 1.72% (inactive) in experiment [14]. In addition, the values for the growth inhibition in experiment [9] and in experiment [10] were -5.33% (inactive) and 1.65% (inactive), respectively. In [11], the viability increase was 0.39% (inactive). Also, the RAM network inhibition in experiment [15] is 0.39% (inactive).

On to `CCC1CCCCN1C(=O)CSc1nnc(-c2ccc(OC)cc2)o1` (stereo not drawn), for which the viability in experiment [1] is 98%; in experiment [3], 98% (inactive); in experiment [4] it was 99.8% (inactive); in [5] it was 87.6% (inactive); in experiment [6] (setting [16]) it was 94.1%; in experiment [6] (setting [17]), 87.6%. Moreover, the viability in experiment [12] was 95.5% (inactive); in experiment [13] it was 95.7% (inactive). The Her2 level in experiment [2] is 102% (inactive). Moreover, in experiment [6] (H69AR cells + 2 uM doxorubicin), the differential viability (reversal) is -6.46% (inactive). Besides, the figures for the inhibition in experiment [7], in experiment [8] and in experiment [14] were -3.6% (inactive), -9.34% (inactive) and 2.38% (inactive), respectively. Besides, the values for the growth inhibition in experiment [9] and in [10] were 7.74% (inactive) and 54.4% (active), respectively. For the same molecule, the viability increase in experiment [11] was -1.66% (inactive). Also, in [15], the RAM network inhibition is 1.19% (inactive).

Take `Cc1ccc(-c2nc3cnccn3c2Nc2ccc3c(c2)OCO3)o1`: the viability is 91.5% in experiment [1]; 91.5% (inactive) in [3]; 92.4% (inactive) in experiment [4]; 77.7% (inactive) in [5]; 91.3% in experiment [6] (setting [16]); 77.7% in experiment [6] (setting [17]). Further, the viability is 95.8% (inactive) in experiment [12] and 91.9% (inactive) in experiment [13]. Further, the Her2 level in [2] is 90.5% (inactive). Further, the differential viability (reversal) in [6] (H69AR cells + 2 uM doxorubicin) was -13.6% (inactive). Besides, the inhibition was -6.53% (inactive) in experiment [7], -2.83% (inactive) in experiment [8] and 1.34% (inactive) in experiment [14]. The growth inhibition in [9] was -15.8% (inactive); in experiment [10], 3.3% (inactive). In experiment [11], the viability increase was -3.1% (inactive). For the same molecule, the RAM network inhibition in experiment [15] was 12.5% (inactive).

For the molecule `Cc1nc2ccccc2c2oc(C(=O)NCCN3CCCCC3C)cc12` (stereo not drawn), the viability is 81% in [1]; 81% (inactive) in [3]; 99.5% (inactive) in experiment [4]; 93.1% (inactive) in experiment [5]; 99.2% in experiment [6] (setting [16]); 93.1% in experiment [6] (setting [17]). Further, the viability is 66.4% (inactive) in experiment [12] and 70.6% (inactive) in [13]. The Her2 level in [2] is 94% (inactive). Moreover, the differential viability (reversal) in experiment [6] (H69AR cells + 2 uM doxorubicin) is -6.12% (inactive). Also, the inhibition is -3.46% (inactive) in [7], -3% (inactive) in experiment [8] and 1.77% (inactive) in [14]. The values for the growth inhibition in [9] and in experiment [10] were -3.45% (inactive) and 0.34% (inactive), respectively. In addition, the viability increase in [11] is -2.08% (inactive). Moreover, the RAM network inhibition in [15] was -0.67% (inactive).

Regarding `Cc1nn(C(=O)c2ccc3c(c2)OCO3)c(N)c1-c1ccccc1`, the viability is 102% in experiment [1]; 102% (inactive) in [3]; 98.3% (inactive) in experiment [4]; 94.2% (inactive) in [5]; 84.5% in experiment [6] (setting [16]); 94.2% in experiment [6] (setting [17]). Also, the viability in experiment [12] is 99.2% (inactive); in experiment [13], 98.2% (inactive). For the same molecule, the Her2 level in [2] was 95% (inactive). The differential viability (reversal) in [6] (H69AR cells + 2 uM doxorubicin) was 9.75% (inactive). In addition, the values for the inhibition in experiment [7], in [8] and in [14] were -1.47% (inactive), 2.13% (inactive) and 0.585% (inactive), respectively. In addition, the growth inhibition in experiment [9] is 3.15% (inactive); in experiment [10] it was 5.03% (inactive). Further, the viability increase in experiment [11] is -2.76% (inactive). Besides, in [15], the RAM network inhibition is 1.02% (inactive).

For `Cc1cc(=O)oc2c1c(C)nn2-c1ccc(C(=O)OC(C)C)cc1`, the viability in [1] is 83.5%; in [3] it was 83.5% (inactive); in experiment [4], 99% (inactive); in [5], 96.9% (inactive); in experiment [6] (setting [16]) it was 94.5%; in experiment [6] (setting [17]) it was 96.9%. The viability was 97.3% (inactive) in experiment [12] and 87.4% (inactive) in experiment [13]. The Her2 level in [2] was 83.5% (inactive). In addition, in experiment [6] (H69AR cells + 2 uM doxorubicin), the differential viability (reversal) was 2.41% (inactive). Moreover, the inhibition was -0.13% (inactive) in experiment [7], 1.15% (inactive) in experiment [8] and 0.78% (inactive) in experiment [14]. Moreover, the growth inhibition in [9] is -4.51% (inactive); in experiment [10] it was 3.34% (inactive). In [11], the viability increase is -3.1% (inactive). For the same molecule, the RAM network inhibition in [15] was 1.04% (inactive).
